Source: PubChem BioAssay (EPA / NIEHS)
“And” between values parts separate entries of the source, which are not always exact repeats. Equal entries are not always repeated. Results filed as inconclusive are left out. More than one record can exist for a structure, and the calls need not agree. The source made the active and inactive calls. The calls were made as follows: active = hit-call score of the fitted dose curve at least 0.9, where 1 is the maximum; inconclusive = response in the unintended direction; inactive = score below 0.9.

Columns and labels:
[1] = ATG_XTT_Cytotoxicity: Cytotoxicity Assessment in the Attagene TRANS-FACTORIAL HepG2 Assay (AID 2283584)
Procedure, shortened: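 HepG2 cells transiently transfected with GAL4-UAS multiple reporter units, dosed 24 h; cytotoxicity read by XTT as loss of signal versus DMSO baseline.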

[2] = TOX21_p53_BLA_p2_viability: Viability Assessment in the Tox21 HCT-116 p53 Agonism Beta-lactamase Assay, Phase 2 (AID 2283591);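 also: actives lower the ATP signal meaning cytotoxicity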
Procedure, shortened: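 HCT-116 p53-bla cells (4000/well) rested 5 h at 37C, then received compounds in DMSO (217-fold dilution) for 16 h at 37C, 5% CO2. After the CCF4 read, CellTiter-Glo was added; ATP luminescence was read after 30 min at room temperature.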

[3] = target: Cellular tumor antigen p53 (Homo sapiens) (UniProt P04637); assay: TOX21_p53_BLA_p2_ratio: Tox21 HCT-116 p53 Agonism Beta-lactamase Assay, Ratio, Phase 2 (AID 2283592)
Chain of Cellular tumor antigen p53 (Homo sapiens) (P04637 whole entry, looked up): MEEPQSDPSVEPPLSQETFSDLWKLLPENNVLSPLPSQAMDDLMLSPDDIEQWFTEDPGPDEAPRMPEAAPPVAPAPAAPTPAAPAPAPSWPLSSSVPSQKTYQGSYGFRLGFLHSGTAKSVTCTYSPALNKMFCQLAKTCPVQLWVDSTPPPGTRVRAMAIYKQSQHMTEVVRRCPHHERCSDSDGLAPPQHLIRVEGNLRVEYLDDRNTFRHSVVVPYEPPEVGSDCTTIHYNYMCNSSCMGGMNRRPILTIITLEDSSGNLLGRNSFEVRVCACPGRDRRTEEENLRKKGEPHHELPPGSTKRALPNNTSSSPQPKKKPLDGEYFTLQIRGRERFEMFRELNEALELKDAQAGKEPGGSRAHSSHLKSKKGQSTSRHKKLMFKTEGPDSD
Procedure, shortened: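 First, HCT116 reporter cells settle for 5 h at 37C. Next, DMSO compound solutions are pinned in (217-fold dilution) and left 16 h. Finally, CCF4-AM substrate is loaded 2 h at room temperature and the 460/530 nm ratio read.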

[4] = TOX21_p53_BLA_p3_viability: Viability Assessment in the Tox21 HCT-116 p53 Agonism Beta-lactamase Assay, Phase 3 (AID 2283593);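 also: cells exposed to compound for 16 h before reading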
Procedure, shortened: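 HCT-116 cells (4000/well) rested 5 h at 37C, then got DMSO compounds by pin tool (217-fold dilution) for 16 h at 37C, 5% CO2. After the bla read, CellTiter-Glo was added and luminescence read at 30 min, room temperature.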

[5] = target: Cellular tumor antigen p53 (Homo sapiens) (UniProt P04637); assay: TOX21_p53_BLA_p3_ratio: Tox21 HCT-116 p53 Agonism Beta-lactamase Assay, Ratio, Phase 3 (AID 2283596)
Procedure, shortened: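 Cells were seeded at 4000/well, rested 5 h at 37C, then dosed with DMSO compound solutions (217-fold dilution) for 16 h. CCF4-AM substrate was loaded for 2 h at room temperature, and the 460/530 nm emission ratio was fitted for gain of signal versus DMSO.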

[6] = TOX21_p53_BLA_p4_viability: Viability Assessment in the Tox21 HCT-116 p53 Agonism Beta-lactamase Assay, Phase 4 (AID 2283597);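 also: hits lower the luminescence signal meaning cytotoxicity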
Procedure, shortened: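 4000 HCT116 cells per well; 5 h attachment; compounds from DMSO, 217-fold dilution; 16 h at 37C. Then CCF4-AM, 2 h RT, followed by CellTiter-Glo, 30 min RT, luminescence. Decrease = cytotoxicity.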

[7] = target: Cellular tumor antigen p53 (Homo sapiens) (UniProt P04637); assay: TOX21_p53_BLA_p5_ratio: Tox21 HCT-116 p53 Agonism Beta-lactamase Assay, Ratio, Phase 5 (AID 2283599)
Procedure, shortened: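 HCT-116 cells carrying a p53-inducible beta-lactamase reporter were seeded at 4000 cells/well and dosed after 5 h with compound in DMSO (217-fold dilution). After 16 h at 37C, CCF4-AM substrate was added for 2 h, and the 460/530 nm emission ratio was scored as gain-of-signal versus DMSO.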

[8] = TOX21_p53_BLA_p5_viability: Viability Assessment in the Tox21 HCT-116 p53 Agonism Beta-lactamase Assay, Phase 5 (AID 2283600)
Procedure, shortened: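 Decreased CellTiter-Glo luminescence denotes lost viability. Exposure: 16 h at 37C, 5% CO2, with compounds from DMSO stocks diluted 217-fold in wells of 4000 cells.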

[9] = target: Cellular tumor antigen p53 (Homo sapiens) (UniProt P04637); assay: TOX21_p53_BLA_p4_ratio: Tox21 HCT-116 p53 Agonism Beta-lactamase Assay, Ratio, Phase 4 (AID 2283601)
Procedure, shortened: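 HCT116 cells carrying an inducible beta-lactamase reporter were plated at 4000 cells/well, rested 5 h, then exposed to compounds in DMSO (217-fold dilution) for 16 h at 37C. CCF4-AM substrate was loaded 2 h at room temperature; 460/530 nm emission ratio scored gain-of-signal versus DMSO.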

Measured: AC50

CN(c1nccc(=O)[nH]1)C1CCN(c2nc3ccccc3n2Cc2ccc(F)cc2)CC1
inactive: [1]

CCCCCCOCCOCCO
inactive: [1]

COC(=O)c1ccc([N+](=O)[O-])cc1
inactive: [1]

Nc1ccc2cc(S(=O)(=O)O)cc(O)c2c1N=Nc1ccccc1C(F)(F)F
inactive: [1]

IC(I)I
inactive: all assays above

CCN(CCN)c1cccc(C)c1
not listed: [9]
inactive: all other assays above

CCCC(C)=O
inactive: all assays above

CCCCCCCC(=O)OCC(O)CO (stereo not given)
inactive: all assays above

COc1ccc(CCN2CCC(Nc3nc4ccccc4n3Cc3ccc(F)cc3)CC2)cc1
inactive: [1] | [4]
active: [2] 15.2 µM and 38.9 µM | [3] 31.1 µM and 43.8 µM | [4] 15.2 µM | [6] 14.4 µM and 23 µM | [7] 38.8 µM and 42.9 µM | [8] 25.7 µM and 40.5 µM | [9] 32.5 µM and 43.3 µM

C=C1CC[C@H](O)C/C1=C/C=C1\CCC[C@]2(C)[C@@H]([C@H](C)/C=C/[C@H](C)C(C)C)CC[C@@H]12
active: [2] 71.1 µM | [3] 76.4 µM and 45.8 µM | [4] 61.1 µM and 45.8 µM and 42.2 µM | [6] 45.8 µM | [7] 70.5 µM | [8] 79.6 µM
inactive: [1] | [2] | [3] | [5] | [6] | [7] | [8] | [9]

Nc1ccc(N)c2c1C(=O)c1ccccc1C2=O
active: [3] 7.9 µM | [9] 13 µM
inactive: all other assays above

C=C(C#N)C(=O)OCC
inactive: all assays above

CCO/C=C1\N=C(c2ccccc2)OC1=O
not listed: [8]
inactive: all other assays above

COc1cc([C@@H]2c3cc4c(cc3[C@@H](O[C@@H]3O[C@@H]5CO[C@@H](C)O[C@H]5[C@H](O)[C@H]3O)[C@H]3COC(=O)[C@H]23)OCO4)cc(OC)c1O
active: [3] 1.36 µM and 3.57 µM | [5] 852 nM and 3.18 µM | [7] 2.56 µM and 4.83 µM | [9] 6.18 µM and 1.98 µM
inactive: all other assays above

NC(=S)NNC(N)=S
inactive: all assays above

OCCOCCN1CCN(C2=Nc3ccccc3Sc3ccccc32)CC1
inactive: all assays above

CC(=O)O[C@@H]1CC2CCC1(C)C2(C)C (stereo not given in full)
not listed: [6]
inactive: all other assays above

Cc1c(OCC(F)(F)F)ccnc1CS(=O)c1nc2ccccc2[nH]1 (stereo not given)
inactive: all assays above

C=C(C)C(=O)OCCOCCOCCOC(=O)C(=C)C
not listed: [6]
inactive: all other assays above

Cc1ccc(-c2ccccc2)cc1
not listed: [6] | [9]
inactive: all other assays above

C=CCCCCCCCCCC
inactive: all assays above

CCC(C)c1cc([N+](=O)[O-])cc([N+](=O)[O-])c1OC(=O)OC(C)C (stereo not given)
active: [3] 7.55 µM | [5] 35.3 µM | [7] 36.9 µM
inactive: all other assays above
